Results published in publication PMC7862700, “An all-to-all approach to the identification of sequence-specific readers for epigenetic DNA modifications on cytosine”.

Columns and labels:
Assay in all cases: DAPPL (digital affinity profiling via proximity ligation, sequencing); 10 mM Tris-HCl pH 7.5, 50 mM NaCl, 1 mM DTT, 4% glycerol, room temperature, 30 min; GST-TFs on glutathione beads, 16-mer random dsDNA library, 0.1% formaldehyde crosslink after washing; high values mean tight binding
FEV = molecular target: T1, FEV (Homo sapiens, UniProt Q99581 1-238); settings: protein: recombinant; tags: N-terminal GST; dsDNA, one strand shown
T1 sequence: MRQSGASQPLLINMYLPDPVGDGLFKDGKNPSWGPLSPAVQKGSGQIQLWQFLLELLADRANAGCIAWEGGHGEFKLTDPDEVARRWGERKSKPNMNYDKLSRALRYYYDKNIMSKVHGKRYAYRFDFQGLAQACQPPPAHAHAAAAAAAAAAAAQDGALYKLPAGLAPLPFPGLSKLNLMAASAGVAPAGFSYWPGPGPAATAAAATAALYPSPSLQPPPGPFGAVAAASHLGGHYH
Procedure, shortened: (§1)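 A tag-only sample was pooled with DNA-barcoded human transcription factors that had been expressed in yeast as GST fusions and captured on glutathione beads. The pools were incubated for 30 min at room temperature with 200 nmole of a random double-stranded 16-mer DNA library in Tris/NaCl/DTT/glycerol buffer, then washed, crosslinked with 0.1% formaldehyde, proximity-ligated (BsaI/T4 ligase, 1 h, 37 °C), PCR-amplified and sequenced on an Illumina NextSeq500. Binding signal is each hexamer's read frequency for a factor divided by its frequency for the tag-only sample.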

ETV5 = ETV5 (Homo sapiens, UniProt P41161 1-510); settings: protein: recombinant; tags: N-terminal GST; dsDNA, one strand shown
ETV5, sequence (P41161 whole entry): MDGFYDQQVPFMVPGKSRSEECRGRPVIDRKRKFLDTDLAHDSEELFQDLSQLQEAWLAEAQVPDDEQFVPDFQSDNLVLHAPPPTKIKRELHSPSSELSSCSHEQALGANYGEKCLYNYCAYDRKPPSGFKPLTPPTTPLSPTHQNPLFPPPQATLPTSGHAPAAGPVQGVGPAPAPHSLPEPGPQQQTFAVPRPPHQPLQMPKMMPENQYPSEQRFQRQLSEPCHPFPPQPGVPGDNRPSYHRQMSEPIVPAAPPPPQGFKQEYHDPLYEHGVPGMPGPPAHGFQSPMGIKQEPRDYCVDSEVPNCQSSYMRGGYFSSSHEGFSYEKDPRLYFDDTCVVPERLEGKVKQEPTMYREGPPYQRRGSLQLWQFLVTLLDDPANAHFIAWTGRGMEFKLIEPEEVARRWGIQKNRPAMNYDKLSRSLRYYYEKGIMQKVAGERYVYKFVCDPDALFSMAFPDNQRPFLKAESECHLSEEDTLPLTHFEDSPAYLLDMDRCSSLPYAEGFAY
Procedure, shortened: as §1

HSF1 = HSF1 (Homo sapiens, UniProt Q00613 1-529); settings: protein: recombinant; tags: N-terminal GST; chain copies: 3; dsDNA, one strand shown
HSF1, sequence (Q00613 whole entry): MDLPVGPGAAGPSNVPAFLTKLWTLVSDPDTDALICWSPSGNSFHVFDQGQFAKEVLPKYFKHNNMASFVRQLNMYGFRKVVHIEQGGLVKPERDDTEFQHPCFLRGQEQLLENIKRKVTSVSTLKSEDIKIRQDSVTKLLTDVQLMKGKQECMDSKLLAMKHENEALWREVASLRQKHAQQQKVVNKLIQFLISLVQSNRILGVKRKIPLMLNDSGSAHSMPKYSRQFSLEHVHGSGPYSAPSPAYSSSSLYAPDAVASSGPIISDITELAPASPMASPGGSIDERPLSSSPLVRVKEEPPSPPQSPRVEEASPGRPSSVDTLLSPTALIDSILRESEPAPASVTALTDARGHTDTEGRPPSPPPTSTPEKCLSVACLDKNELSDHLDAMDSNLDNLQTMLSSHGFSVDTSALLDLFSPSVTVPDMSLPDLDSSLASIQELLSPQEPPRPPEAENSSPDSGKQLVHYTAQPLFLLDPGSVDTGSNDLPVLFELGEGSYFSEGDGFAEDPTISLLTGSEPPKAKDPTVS
Procedure, shortened: as §1

SPIC = molecular target: T2, SPIC (Homo sapiens, UniProt Q8N5J4 1-248); settings: protein: recombinant; tags: N-terminal GST; dsDNA, one strand shown
T2 sequence: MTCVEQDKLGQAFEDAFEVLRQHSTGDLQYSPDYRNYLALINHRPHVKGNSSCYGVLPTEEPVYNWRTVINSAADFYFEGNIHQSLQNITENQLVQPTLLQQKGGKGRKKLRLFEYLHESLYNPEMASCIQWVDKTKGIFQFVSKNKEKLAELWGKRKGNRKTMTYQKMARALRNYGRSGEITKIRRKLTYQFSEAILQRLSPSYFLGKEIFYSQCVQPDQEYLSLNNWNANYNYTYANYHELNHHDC
Procedure, shortened: as §1

ELF4 = ELF4 (Homo sapiens, UniProt Q99607 1-663); settings: protein: recombinant; tags: N-terminal GST; dsDNA, one strand shown
ELF4, sequence (Q99607 whole entry): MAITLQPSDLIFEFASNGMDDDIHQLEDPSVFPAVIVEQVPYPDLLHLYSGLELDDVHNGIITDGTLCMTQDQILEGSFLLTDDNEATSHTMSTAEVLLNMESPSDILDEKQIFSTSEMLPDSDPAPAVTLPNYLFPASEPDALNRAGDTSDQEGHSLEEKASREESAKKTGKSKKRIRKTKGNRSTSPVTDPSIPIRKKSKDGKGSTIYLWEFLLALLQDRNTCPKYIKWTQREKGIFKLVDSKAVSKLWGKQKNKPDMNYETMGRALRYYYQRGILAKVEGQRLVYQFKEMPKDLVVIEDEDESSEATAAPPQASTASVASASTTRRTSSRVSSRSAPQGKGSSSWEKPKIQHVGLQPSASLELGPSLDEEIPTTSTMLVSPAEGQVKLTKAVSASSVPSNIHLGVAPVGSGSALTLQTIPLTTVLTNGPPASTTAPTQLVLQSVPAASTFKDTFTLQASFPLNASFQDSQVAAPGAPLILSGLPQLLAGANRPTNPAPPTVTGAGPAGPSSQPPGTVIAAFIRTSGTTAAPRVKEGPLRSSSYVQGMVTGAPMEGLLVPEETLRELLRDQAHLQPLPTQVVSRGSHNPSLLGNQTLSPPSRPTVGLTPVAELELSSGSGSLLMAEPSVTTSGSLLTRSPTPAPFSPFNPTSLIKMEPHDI
Procedure, shortened: as §1

ELK4 = molecular target: T3, ELK4 (Homo sapiens, UniProt P28324-2 1-405); settings: protein: recombinant; tags: N-terminal GST; dsDNA, one strand shown
T3 sequence: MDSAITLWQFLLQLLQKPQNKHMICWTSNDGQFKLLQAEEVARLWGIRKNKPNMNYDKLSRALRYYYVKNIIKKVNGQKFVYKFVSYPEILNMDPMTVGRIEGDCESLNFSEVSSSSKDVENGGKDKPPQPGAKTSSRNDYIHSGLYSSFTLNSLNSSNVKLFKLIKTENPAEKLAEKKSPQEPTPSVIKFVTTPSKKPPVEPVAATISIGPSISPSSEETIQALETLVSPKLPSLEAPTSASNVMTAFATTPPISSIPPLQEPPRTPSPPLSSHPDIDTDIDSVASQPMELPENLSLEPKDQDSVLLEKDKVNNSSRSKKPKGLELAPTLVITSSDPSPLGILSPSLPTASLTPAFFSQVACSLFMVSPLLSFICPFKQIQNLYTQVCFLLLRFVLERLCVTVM
Procedure, shortened: as §1

ETV2 = molecular target: T4, ETV2 (Homo sapiens, UniProt O00321 1-342); settings: protein: recombinant; tags: N-terminal GST; dsDNA, one strand shown
T4 sequence: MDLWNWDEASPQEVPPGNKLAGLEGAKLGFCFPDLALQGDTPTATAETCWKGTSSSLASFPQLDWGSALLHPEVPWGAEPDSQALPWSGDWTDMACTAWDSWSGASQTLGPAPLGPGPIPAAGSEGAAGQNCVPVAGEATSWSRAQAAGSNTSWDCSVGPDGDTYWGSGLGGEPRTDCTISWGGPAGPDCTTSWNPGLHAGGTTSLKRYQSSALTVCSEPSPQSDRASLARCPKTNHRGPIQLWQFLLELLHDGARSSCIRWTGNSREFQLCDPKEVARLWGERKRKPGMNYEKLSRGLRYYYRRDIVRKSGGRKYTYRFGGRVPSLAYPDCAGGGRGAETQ
Procedure, shortened: as §1

ELF3 = molecular target: T5, ELF3 (Homo sapiens, UniProt P78545 1-371); settings: protein: recombinant; tags: N-terminal GST; dsDNA, one strand shown
T5 sequence: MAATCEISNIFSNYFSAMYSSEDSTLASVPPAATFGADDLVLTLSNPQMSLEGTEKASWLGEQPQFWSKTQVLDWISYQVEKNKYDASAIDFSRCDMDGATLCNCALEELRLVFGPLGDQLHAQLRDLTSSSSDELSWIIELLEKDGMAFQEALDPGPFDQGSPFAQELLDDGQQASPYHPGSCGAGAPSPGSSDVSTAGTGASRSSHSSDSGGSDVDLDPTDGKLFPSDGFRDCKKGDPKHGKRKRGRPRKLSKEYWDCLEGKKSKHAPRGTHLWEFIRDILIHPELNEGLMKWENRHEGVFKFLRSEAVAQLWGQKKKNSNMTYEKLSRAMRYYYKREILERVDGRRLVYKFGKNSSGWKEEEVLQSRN
Procedure, shortened: as §1

CRX = CRX (Homo sapiens, UniProt O43186 1-299); settings: protein: recombinant; tags: N-terminal GST; dsDNA, one strand shown
CRX, sequence (O43186 whole entry): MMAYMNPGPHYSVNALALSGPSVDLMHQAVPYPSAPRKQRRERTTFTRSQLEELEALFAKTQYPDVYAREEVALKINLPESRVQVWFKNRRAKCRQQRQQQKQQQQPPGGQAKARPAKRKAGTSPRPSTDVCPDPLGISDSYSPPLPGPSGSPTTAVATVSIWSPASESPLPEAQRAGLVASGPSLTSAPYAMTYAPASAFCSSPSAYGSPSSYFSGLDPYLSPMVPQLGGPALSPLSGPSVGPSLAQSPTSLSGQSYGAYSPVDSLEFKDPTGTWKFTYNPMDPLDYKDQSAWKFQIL
Procedure, shortened: as §1

## TTGCTC
FEV
  binding signal: 1.25 fold enrichment (6-mer frequency, TF over GST control)
ETV5
  binding signal: 1.41 fold enrichment (6-mer frequency, TF over GST control)
HSF1
  binding signal: 1.3 fold enrichment (6-mer frequency, TF over GST control)
SPIC
  binding signal: 1.34 fold enrichment (6-mer frequency, TF over GST control)
ELF4
  binding signal: 1.24 fold enrichment (6-mer frequency, TF over GST control)
ELK4
  binding signal: 1.16 fold enrichment (6-mer frequency, TF over GST control)
ETV2
  binding signal: 1.4 fold enrichment (6-mer frequency, TF over GST control)
ELF3
  binding signal: 1.29 fold enrichment (6-mer frequency, TF over GST control)
CRX
  binding signal: 1.17 fold enrichment (6-mer frequency, TF over GST control)
